Data reported in ChEMBL document CHEMBL3988442, “University of Dundee, Small-Polar-MMV Screening Library” (2021).
For part of these data: Potency and affinity values are given separately.

Tests used:
Set-up in all cases: scale not given: direction of the effect not stated beside the values
[1] = target: Protein translocase subunit SecA (Escherichia coli (strain K12)) (UniProt P10408); experiment: Assay to Identify E. coli SecA ATPase Inhibitors; type: functional; conditions: 30 µM
[2] = target: T1, Ubiquitin-activating enzyme e1, putative (Leishmania donovani (strain BPK282A1)) (UniProt E9BSI1); experiment: Leishmania donovani Ubiquitin Activating Enzyme (LdE1); type: functional; conditions: 30 µM
T1 sequence (whole entry): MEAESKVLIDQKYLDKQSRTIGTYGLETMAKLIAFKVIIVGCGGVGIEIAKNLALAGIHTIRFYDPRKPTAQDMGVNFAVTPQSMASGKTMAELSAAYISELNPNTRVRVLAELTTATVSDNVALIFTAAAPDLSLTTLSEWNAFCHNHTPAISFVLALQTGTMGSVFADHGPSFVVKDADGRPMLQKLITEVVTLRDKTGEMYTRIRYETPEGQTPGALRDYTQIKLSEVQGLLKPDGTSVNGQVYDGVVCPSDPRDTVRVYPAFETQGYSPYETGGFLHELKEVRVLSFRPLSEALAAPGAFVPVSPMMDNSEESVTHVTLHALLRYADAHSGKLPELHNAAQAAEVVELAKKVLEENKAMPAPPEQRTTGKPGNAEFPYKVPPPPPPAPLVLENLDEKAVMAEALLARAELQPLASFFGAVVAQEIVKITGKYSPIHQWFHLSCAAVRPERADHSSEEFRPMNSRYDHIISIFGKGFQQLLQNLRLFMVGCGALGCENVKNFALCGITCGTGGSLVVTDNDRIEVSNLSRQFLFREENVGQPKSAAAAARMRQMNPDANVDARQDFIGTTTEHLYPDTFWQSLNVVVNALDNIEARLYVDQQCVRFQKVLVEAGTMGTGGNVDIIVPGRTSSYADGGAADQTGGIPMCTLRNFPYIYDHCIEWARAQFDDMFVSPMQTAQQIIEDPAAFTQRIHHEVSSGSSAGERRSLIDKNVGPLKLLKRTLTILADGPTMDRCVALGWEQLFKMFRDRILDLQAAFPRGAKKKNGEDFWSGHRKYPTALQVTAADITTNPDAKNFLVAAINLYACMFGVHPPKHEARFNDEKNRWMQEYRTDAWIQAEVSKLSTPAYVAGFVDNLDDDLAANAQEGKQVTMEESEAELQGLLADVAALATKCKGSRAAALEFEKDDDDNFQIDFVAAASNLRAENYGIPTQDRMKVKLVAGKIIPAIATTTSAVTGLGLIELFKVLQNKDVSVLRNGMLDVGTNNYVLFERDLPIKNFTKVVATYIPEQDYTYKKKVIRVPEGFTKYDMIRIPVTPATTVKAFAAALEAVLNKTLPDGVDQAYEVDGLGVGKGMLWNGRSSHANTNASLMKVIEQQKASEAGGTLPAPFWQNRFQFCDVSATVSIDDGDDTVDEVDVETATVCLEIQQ

[3] = target: AMP-activated protein kinase, AMPK (Homo sapiens) (UniProt P54646+O43741+P54619+Q9UGJ0+Q9Y478+Q13131+Q9UGI9); experiment: AMP-dependent Kinase enzyme assay. An in vitro enzyme assay that detects ADP turnover that is directly proportional to AMPK activity. This uses naive AMPK that is activated during the assay with MK-8722; type: functional; conditions: 30 µM
[4] = target: Sialic acid-binding Ig-like lectin 9 (Homo sapiens) (UniProt Q9Y336); experiment: Hs-Siglec9 ALPHAscreen SOP 20170721; conditions: 10 µM
Trypanosoma cruzi = experiment: Trypanosoma cruzi phosphomannomutase and mannose-1-phosphate guanylyltransferase assay; type: functional; conditions: 10 µM
[5] = target: T2, Arginase-2, mitochondrial (Homo sapiens) (UniProt P78540); experiment: in vitro enzyme assay to detect the production of urea directly proportional to the activity of Arginase II; type: functional; conditions: 33.3 µM; note: in the data most compounds retested in dose-response had high values
T2 sequence (whole entry): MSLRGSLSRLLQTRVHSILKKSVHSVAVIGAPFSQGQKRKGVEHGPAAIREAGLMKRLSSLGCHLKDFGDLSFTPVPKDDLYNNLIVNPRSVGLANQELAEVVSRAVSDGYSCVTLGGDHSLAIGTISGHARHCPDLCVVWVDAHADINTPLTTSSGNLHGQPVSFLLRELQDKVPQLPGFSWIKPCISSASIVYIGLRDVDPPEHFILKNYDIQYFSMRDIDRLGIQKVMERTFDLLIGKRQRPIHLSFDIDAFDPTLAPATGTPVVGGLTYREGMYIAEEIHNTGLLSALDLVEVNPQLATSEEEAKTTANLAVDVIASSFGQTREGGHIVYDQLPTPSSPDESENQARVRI

[6] = target: T3, Proteasome subunit beta (Trypanosoma cruzi) (UniProt O96673); experiment: Trypanosoma cruzi proteasome chymotrypsin-like activity (TcProtChymo) assay.; note: in the data most compounds retested in dose-response had high values; type: functional; conditions: 9.37 µM
T3 sequence (whole entry): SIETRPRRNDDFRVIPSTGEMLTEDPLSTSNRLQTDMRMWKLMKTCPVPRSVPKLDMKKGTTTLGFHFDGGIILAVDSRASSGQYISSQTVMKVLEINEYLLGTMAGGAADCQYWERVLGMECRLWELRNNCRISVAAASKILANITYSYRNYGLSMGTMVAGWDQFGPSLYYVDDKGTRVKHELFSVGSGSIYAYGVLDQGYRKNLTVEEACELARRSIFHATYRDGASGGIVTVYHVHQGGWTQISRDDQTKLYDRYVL

Homo sapiens = species: Homo sapiens; experiment: To identify inhibition of the IFN signalling (Jak-Stat) pathway via expression of an eGFP reporter gene under the control of an IFN-stimulated response element (ISRE) containing MxA promoter.; type: functional; conditions: 30 µM
[7] = target: T4, Tyrosyl-tRNA synthetase, putative (Trypanosoma cruzi (strain CL Brener)) (UniProt Q4DSP6); experiment: Trypanosoma cruzi tyrosyl tRNA synthetase (TcYRS) _High Tyrosine SOP; type: functional; conditions: 30 µM; note: in the data most compounds retested in dose-response had high values
T4 sequence (whole entry): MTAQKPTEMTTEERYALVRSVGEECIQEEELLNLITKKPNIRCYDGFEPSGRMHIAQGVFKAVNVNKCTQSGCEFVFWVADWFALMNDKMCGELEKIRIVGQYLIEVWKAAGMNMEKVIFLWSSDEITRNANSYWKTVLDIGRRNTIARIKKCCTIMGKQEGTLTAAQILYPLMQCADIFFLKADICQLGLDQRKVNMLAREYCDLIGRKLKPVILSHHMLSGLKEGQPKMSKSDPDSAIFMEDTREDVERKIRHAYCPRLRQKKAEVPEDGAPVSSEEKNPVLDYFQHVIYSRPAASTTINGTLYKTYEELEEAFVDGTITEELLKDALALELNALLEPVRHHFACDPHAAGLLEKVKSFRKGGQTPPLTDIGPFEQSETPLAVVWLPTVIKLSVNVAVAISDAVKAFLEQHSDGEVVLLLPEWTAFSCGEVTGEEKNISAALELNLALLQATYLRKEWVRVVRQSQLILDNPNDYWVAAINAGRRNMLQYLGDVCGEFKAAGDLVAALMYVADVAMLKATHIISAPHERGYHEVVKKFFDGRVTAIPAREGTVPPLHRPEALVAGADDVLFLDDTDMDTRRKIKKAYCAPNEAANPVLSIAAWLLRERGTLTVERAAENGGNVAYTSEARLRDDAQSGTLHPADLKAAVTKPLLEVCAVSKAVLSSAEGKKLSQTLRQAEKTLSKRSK

[8] = target: T4, Tyrosyl-tRNA synthetase, putative (Trypanosoma cruzi (strain CL Brener)); experiment: Trypanosoma cruzi tyrosyl tRNA synthetase (TcYRS) SOP; type: functional; conditions: 30 µM
[9] = target: Chromo domain-containing protein 1 (Saccharomyces cerevisiae (strain ATCC 204508 / S288c) (Baker's yeast)) (UniProt P32657); experiment: ScCHD-1 Enzyme Inhibition Assay; type: functional; conditions: 30 µM; note: in the data most compounds retested in dose-response had high values
Chromo domain-containing protein 1 (Saccharomyces cerevisiae (strain ATCC 204508 / S288c) (Baker's yeast)), sequence (P32657 whole entry, the tested form may be a part): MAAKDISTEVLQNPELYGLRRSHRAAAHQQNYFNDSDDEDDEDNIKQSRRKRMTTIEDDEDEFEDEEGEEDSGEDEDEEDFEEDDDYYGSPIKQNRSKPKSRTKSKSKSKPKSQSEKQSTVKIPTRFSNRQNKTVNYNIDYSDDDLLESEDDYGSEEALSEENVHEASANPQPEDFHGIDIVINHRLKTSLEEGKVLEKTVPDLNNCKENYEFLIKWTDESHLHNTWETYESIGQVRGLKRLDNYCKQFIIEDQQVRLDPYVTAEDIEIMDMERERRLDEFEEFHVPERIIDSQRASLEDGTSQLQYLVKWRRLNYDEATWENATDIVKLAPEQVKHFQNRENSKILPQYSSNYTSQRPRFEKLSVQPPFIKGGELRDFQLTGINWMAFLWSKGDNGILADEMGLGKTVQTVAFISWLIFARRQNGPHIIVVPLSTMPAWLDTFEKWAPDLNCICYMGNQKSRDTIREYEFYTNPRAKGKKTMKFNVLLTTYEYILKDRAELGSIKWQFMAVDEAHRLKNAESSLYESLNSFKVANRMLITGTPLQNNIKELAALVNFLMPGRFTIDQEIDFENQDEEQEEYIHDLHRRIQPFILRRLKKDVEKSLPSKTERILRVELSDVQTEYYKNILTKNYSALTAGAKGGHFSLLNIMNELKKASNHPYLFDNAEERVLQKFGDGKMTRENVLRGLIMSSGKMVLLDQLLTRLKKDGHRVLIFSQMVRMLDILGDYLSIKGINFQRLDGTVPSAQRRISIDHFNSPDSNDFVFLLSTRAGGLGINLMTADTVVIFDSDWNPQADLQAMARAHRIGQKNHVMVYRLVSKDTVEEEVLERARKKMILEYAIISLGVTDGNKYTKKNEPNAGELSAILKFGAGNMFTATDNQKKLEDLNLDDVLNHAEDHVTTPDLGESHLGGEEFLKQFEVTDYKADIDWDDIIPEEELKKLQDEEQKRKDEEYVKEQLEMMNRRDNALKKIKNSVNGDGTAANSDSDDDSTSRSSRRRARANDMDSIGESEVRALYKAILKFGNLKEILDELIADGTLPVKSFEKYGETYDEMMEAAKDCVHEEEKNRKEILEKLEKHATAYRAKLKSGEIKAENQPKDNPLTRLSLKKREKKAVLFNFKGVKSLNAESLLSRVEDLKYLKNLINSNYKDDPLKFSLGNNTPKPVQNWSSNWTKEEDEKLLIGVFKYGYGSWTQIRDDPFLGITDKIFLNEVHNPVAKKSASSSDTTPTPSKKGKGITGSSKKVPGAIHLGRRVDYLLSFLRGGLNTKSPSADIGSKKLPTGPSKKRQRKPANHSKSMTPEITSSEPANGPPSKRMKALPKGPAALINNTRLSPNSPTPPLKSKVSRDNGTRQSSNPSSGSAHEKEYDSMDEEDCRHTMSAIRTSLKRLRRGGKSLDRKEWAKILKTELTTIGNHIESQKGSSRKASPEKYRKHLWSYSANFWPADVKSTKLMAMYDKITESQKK

Protein translocase subunit SecA (Escherichia coli (strain K12)), sequence (P10408 whole entry): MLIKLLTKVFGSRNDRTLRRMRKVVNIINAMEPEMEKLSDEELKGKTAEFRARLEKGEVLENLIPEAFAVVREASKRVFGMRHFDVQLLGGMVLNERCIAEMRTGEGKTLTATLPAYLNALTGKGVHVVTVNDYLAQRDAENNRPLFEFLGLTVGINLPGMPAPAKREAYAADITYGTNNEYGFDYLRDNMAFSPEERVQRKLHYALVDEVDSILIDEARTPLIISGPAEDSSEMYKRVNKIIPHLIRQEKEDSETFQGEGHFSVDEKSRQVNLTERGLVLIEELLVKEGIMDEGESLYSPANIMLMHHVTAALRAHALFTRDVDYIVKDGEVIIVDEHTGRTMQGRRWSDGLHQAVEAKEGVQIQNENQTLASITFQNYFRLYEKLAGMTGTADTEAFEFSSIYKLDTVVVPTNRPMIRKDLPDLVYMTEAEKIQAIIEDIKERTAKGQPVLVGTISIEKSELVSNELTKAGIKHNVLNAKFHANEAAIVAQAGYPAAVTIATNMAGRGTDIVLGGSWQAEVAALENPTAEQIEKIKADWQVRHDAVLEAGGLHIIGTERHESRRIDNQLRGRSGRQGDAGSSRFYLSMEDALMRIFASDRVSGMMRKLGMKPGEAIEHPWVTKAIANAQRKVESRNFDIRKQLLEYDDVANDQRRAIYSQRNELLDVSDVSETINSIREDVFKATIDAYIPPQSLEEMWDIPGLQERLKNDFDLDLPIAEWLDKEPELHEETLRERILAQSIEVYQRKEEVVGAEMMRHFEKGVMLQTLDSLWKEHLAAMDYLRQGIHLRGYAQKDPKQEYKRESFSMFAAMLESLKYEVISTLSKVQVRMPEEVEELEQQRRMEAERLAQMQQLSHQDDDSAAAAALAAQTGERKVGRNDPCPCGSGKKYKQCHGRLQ
Sialic acid-binding Ig-like lectin 9 (Homo sapiens), sequence (Q9Y336 whole entry): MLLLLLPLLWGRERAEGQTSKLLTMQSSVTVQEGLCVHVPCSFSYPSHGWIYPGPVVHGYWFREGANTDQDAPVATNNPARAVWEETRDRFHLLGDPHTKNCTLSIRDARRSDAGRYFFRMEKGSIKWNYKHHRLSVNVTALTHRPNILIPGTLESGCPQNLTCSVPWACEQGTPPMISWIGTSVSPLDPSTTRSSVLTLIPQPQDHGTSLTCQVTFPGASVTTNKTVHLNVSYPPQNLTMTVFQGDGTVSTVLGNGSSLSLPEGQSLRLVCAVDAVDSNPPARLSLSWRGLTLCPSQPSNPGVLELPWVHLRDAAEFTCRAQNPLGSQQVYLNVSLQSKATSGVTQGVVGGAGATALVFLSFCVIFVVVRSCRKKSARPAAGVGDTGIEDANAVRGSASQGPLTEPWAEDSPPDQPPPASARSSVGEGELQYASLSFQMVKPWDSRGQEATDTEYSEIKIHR

Compound	Percent Effect [1]	Percent Effect [2]	Percent Effect [3]	Percent Effect [4]	Percent Effect (Trypanosoma cruzi)	Percent Effect [5]	Percent Effect [6]	Percent Effect (Homo sapiens)	Percent Effect [7]	Percent Effect [8]	Percent Effect [9]
CN(C)c1ccc(C(=O)N2CCN(C(=O)N3CCCCC3)CC2)nn1	-6.05%	7.79%	4.21%	10.5%	5.8%	-3.92%	4.56%	3.45%	0%	7.32%	-13.4%
Cc1cc(N(C)Cc2noc(C)n2)n2nc(C)c(C)c2n1	-2.12%	9.72%	-8.49%	-4.19%	-1.07%	3.97%	15.6%	9.15%	4.21%	10.3%	-4.2%
CN(c1ccncn1)C1CC2(CCN(C(=O)CCc3cccs3)C2)C1 (stereo unspecified)	-3.27%	1.35%	6.25%	8.01%	5.34%	-1.16%	1.87%	39.7%	5.38%	6.49%	-4.42%
Cc1noc(CCCC(=O)NC(C)c2cn(-c3ccccc3)nn2)n1 (stereo unspecified)	-1.64%	0%	3.68%	6.5%	6.58%	1.15%	6.35%	-19.3%	2.45%	4.88%	-6.39%
O=C1CCCN1Cc1ncn2c1CN(C(=O)c1cccc(F)c1)CCC2	-0.833%	16.2%	-2.98%	12%	3.42%	20.6%	13.3%	17.8%	8.6%	16.1%	-12.8%
COc1ccc(NC(=O)C(c2cccc(F)c2)N2CCOCC2)cc1 (stereo unspecified)	-1.48%	0%	4.04%	2.98%	-5.75%	3.55%	13.5%	0.224%	6.38%	10.4%	-3.15%
O=C(c1cccnc1)N1CCCC2(CCN(c3ccsc3)C2=O)C1 (stereo unspecified)	-2.21%	10.4%	15.5%	-9.57%	-8.19%	11%	20.9%	9.28%	-7.41%	1.28%	-9.17%
c1ncn(CC2CCCCN2Cc2csc(C3CCCC3)n2)n1 (stereo unspecified)	-2.71%	-5.2%	-0.0278%	1.89%	9.55%	-1.42%	6.93%	11.4%	10.7%	19.5%	66.7%
CNC(=O)[C@@]12CCO[C@@H]1CCN(S(=O)(=O)c1cccc(C)c1)C2	-2.33%	10.8%	2.22%	0.794%	3.23%	7.96%	9.96%	11.1%	1.08%	12.8%	-1.83%
N#Cc1cccc(C(=O)N2CCc3ncc(Cn4cccn4)n3CC2)c1	-2.76%	-5.33%	6.89%	-4.2%	-1.74%	-56.1%	2.22%	-20.1%	-3.12%	-2.5%	-3.63%
COc1ncccc1NC(=O)N1CCC(CNC(C)=O)CC1	-3.02%	5.33%	-2.93%	4.72%	3.02%	3.12%	7.5%	20.5%	4.92%	13.6%	-8%
CCOc1ccnc(N2CCN(C(=O)c3cccnc3O)CC2)n1	-3.86%	17.7%	-4.02%	2.97%	0.283%	4.56%	4.5%	2.56%	15.3%	26.6%	-4.5%
Cc1noc([C@@]23CCO[C@@H]2CCN(C(=O)c2sccc2C)C3)n1	-3.07%	5.33%	2.33%	-2.88%	2.12%	-46.1%	0.513%	1.48%	1.04%	0%	1.44%
CC(C)c1noc(C(C)N2CCN(Cc3ccco3)CC2)n1 (stereo unspecified)	-1.82%	-7.89%	-0.515%	3.05%	7.19%	-3.24%	2.45%	-1.85%	1.48%	1.24%	0.33%
CC(C)n1ncc2c1NC(=O)CSC2C(C)(C)C (stereo unspecified)	-4%	17.3%	-3.06%	7.25%	3.14%	-3.7%	8.69%	8.09%	5.29%	12.8%	-8.28%
CC(C)c1nc2n(n1)CC(NCc1nnc(C(C)C)o1)CC2 (stereo unspecified)	-2.44%	13.5%	139%	8.12%	7.08%	-4.81%	5.41%	10.9%	6.4%	18.5%	-8.46%
O=C(CCC1CCCC1)NCCn1nc(C2CCNC2)c2nccnc21 (stereo unspecified)	-2.79%	12.2%	-13.6%	-8.06%	-6.52%	-5.34%	17.6%	23.6%	-3.23%	-3.9%	-19.5%
O=C(NCCC(=O)N1CCCc2ccccc21)c1c(O)cc(F)cc1F	-5.79%	10.4%	-0.269%	9.22%	6.95%	-1.47%	11.1%	22.7%	-0.952%	-49.4%	-16.6%
CNC(=O)CC1CCN(Cc2nc(-c3cccc(Cl)c3)oc2C)CC1	-1.83%	8.11%	-6.08%	19.1%	4.05%	0%	20.2%	4.01%	5.82%	9.76%	-2.39%
CNC1CCCN(Cc2noc(C3CC3)n2)C1 (stereo unspecified)	0.64%	-5.41%	-3.33%	-1.4%	-0.193%	-0.476%	1.9%	-1.86%	1.59%	0%	0.831%
CC(C)Nc1ncnc2c1CCN(C(=O)c1ccncc1F)CC2	-4.14%	8.11%	0.552%	-7.16%	-6.35%	-2.87%	17.2%	4.19%	3.24%	10.3%	-3.13%
